Bioassay records: PubChem, National Center for Advancing Translational Sciences (NCATS)
A selection: hits, their analogues and other compounds. The true share with any hit is near 15%.
Pf growth 96h = Primary qHTS for delayed death inhibitors of the malarial parasite plastid, 96 hour incubation | P. falciparum luciferase reporter growth, 96 h | Potency, µM (titrated, usually from 28.7 µM), for inactives: at the highest dose activity change, negative = inhibition, actives largely listed as inhibitors | actives 6.9% (n = 320,000); also: potency is read from the fitted curve at half-maximal effect; % is scaled to controls: 0 for no effect and ±100 for the full control effect
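Plates of compound plus infected erythrocytes (2% hematocrit, 0.05% parasitemia final) incubate 96 hours, 37 C, 5% CO2. Detection reagent added; reduced luminescence from the parasites' luciferase reporter flags inhibition.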
HCV inh = qHTS Assay for Inhibitors of Hepatitis C Virus (HCV). Huh7.5.1 HCVcc-Cre infection, luciferase reporter, 44 h. AID 651820, 2012. Potency, µM (top dose mostly 41.8 µM), inactives show at the highest dose activity change, negative = inhibition, actives largely listed as inhibitors. actives 3.4% (n = 340,000); also: potency is read from the fitted curve at half-maximal effect; % is scaled to controls: 0 for no effect and ±100 for the full control effect
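Whole-lifecycle infectious HCVcc-Cre system; cells 1,000/well, compound then virus (~0.5 moi) added 4 h after plating, 44 h culture. Luciferase read 15 sec following 15 min substrate incubation, room temp.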
Sm TGR block = qHTS Assay for the Inhibitors of Schistosoma Mansoni Peroxiredoxins | actives 3% (n = 360,000) | Potency, µM (doses to about 114 µM), inactives show at the top dose activity change, negative = inhibition, hits mostly inhibitors | Schistosoma mansoni thioredoxin glutathione reductase (TGR), Q962Y6 | purified TGR, DTNB reduction, TNB absorbance 405 nm; also: potency is read from the fitted curve at half-maximal effect; % is scaled to controls: 0 for no effect and ±100 for the full control effect; nearly all actives have a fitted effect of over 60% in size
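TGR 20 nM + NADPH 100 uM (dispensed conc.), cpd preinc 15 min RT; start with NADPH (500 uM addition) then DTNB (15 mM addition). Kinetic TNB absorbance, 405 nm filter. Four-parameter Hill fit across titration.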
SARS PLpro yeast = qHTS of Yeast-based Assay for SARS-CoV PLP | S. cerevisiae expressing SARS-CoV PLpro, growth rescue | actives 0.19% (n = 330,000) | Potency, µM (titrated, usually from 32.9 µM), for inactives: at the highest dose activity, positive = growth rescue, actives largely listed as activators; calls by dose curve; also: potency is read from the fitted curve at half-maximal effect; 0% is about no effect; nearly all actives have a fitted effect of over 55% in size
HCMV inh = qHTS Assay for inhibitors of the human cytomegalovirus (HCMV) | activity change, negative = inhibition, % at 57.5 µM | actives 4.5% (n = 410,000) | HFF cells, HCMV-luciferase reporter, 72 h; hits give low values; in the data active = activity change below about -60%; inconclusive = no clear call, values can overlap the other calls; inactive = above about -39%; also: % is scaled to controls: 0 for no effect and ±100 for the full control effect
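Two-dose cell screen: HFF monolayers treated with compounds and infected with luciferase-expressing HCMV at 1 PFU/cell, 72 h at 37C, then lysed for luciferase measurement.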
Pf growth 48h = Primary qHTS for delayed death inhibitors of the malarial parasite plastid, 48 hour incubation; P. falciparum luciferase growth in erythrocytes, 48 h; Potency, µM (doses to about 28.7 µM), for the others: at the top dose activity change, negative = inhibition, most hits filed as inhibitors; actives 5.9% (n = 310,000); AID 504832, 2011; also: potency is read from the fitted curve at half-maximal effect; % is scaled to controls: 0 for no effect and ±100 for the full control effect
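Firefly luciferase activity from engineered P. falciparum reports growth; inhibitors lower the luminescent signal. Cultures contained 2% hematocrit erythrocytes at 0.1% final parasitemia.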
Starred values were filed as active, the others as inactive; ? = inconclusive; · = no result shown; [ ] = another dose, or the depositor's remark. Unless noted, calls follow the shape of the dose curve; as a rule, active = well fitted curve in the direction sought with a large enough effect; inconclusive = small, poorly fitted or top-dose-only effect, or another doubt; inactive = no such curve, though single readings can be large; an effect the other way counts as inactive or inconclusive.

SMILES | Pf growth 96h | HCV inh | Sm TGR block | SARS PLpro yeast | HCMV inh | Pf growth 48h
Cc1onc(-c2ccccc2Cl)c1C(=O)OCC(=O)N1CCCc2ccccc21 | ? | ? | 0.8% | -5.5% | -12.7 | 9.28µM*
Cc1cccc(N(C(=O)c2snc(C(N)=O)c2N)C(C(=O)NCC2CCCO2)c2ccc3ncccc3c2)c1 (stereo unspecified) | 22.7% | -24.7% | 0.2% | 6.1% | 11.4 | ?
COC(=O)c1ccccc1NC(=O)CCS(=O)(=O)c1nc(-c2ccc3c(c2)OCO3)cc(C(F)(F)F)n1 | · | · | -20.9% | · | -69.7* | ·
Cc1ccc(OCC(=O)Nc2ccc3c(c2)nc(CCN2CCC(C)CC2)n3C)cc1 | ? | 12.6µM* | -0.1% | 4.2% | -70.3* | ?
O=C(Nc1ccc(Cl)cc1)c1cc(S(=O)(=O)N2CCOCC2)cs1 | -4.7% | 5.62µM* | 1.4% | 7.3% | ? | ·
Cc1cc2c(cc1C)NC(CC(=O)Nc1ccccc1)C(=O)N2 (stereo unspecified) | · | · | -0.7% | · | -99.9* | ·
O=C1Nc2ccccc2/C1=N/N=C/c1ccc(-c2ccc([N+](=O)[O-])cc2)o1 | ? | 1.9% | -8.4% | 6.5% | -82.6* | ?
COc1ccc(NC(=O)COc2cccc(C(F)(F)F)c2)cn1 | 0.0% | 19.5% | -5.1% | -4.0% | -14.3 | ?
COc1ccc(OC)c(N(CC(=O)NCC2CCCO2)S(=O)(=O)c2ccccc2)c1 (stereo unspecified) | -9.4% | 18.2% | -20.2% | 1.8% | -63.0* | 6.6%
Cc1cccc(C)c1NC(=O)CN1C(=O)NC(C)(C2CC2)C1=O (stereo unspecified) | · | 22.6% | · | -5.9% | 1.9 | ·
CCc1cccc(NC(=O)CN(C)C2=NS(=O)(=O)c3ccccc32)c1 | 11.7µM* | 9.4% | 1.3% | 2.4% | -22.8 | ?
O=C(c1cccc([N+](=O)[O-])c1)N1c2nc(-c3ccco3)nn2C2(CCCCC2)[C@@H]2CCCC[C@@H]21 | · | · | ? | · | -76.9* | ·
C=C1CCN(c2ccc(C(=O)NCc3ccc(OC)cc3)cc2[N+](=O)[O-])CC1 | · | ? | · | · | 2.8 | ·
O=C(CCS(=O)(=O)c1ccc2c(c1)NC(=O)CS2)NCCc1ccccc1 | 6.2% | 4.5% | 31.6µM* | -4.5% | 4.8 | 29.7%
O=C(COC(=O)c1cc([N+](=O)[O-])ccc1N1CCOCC1)c1ccccc1 | -2.9% | ? | 7.9% | -0.3% | -10.4 | -18.9%
COc1ccccc1CNC(=O)c1cc2c(C)nn(Cc3ccc(F)cc3)c2s1 | 11.7µM* | 7.08µM* | -20.9% | -14.1% | -32.8 | ?
OC(CNCC(c1ccc(Cl)cc1Cl)c1c[nH]c2ccccc12)c1ccccc1 (stereo unspecified) | ? | ? | 11.5% | -1.4% | -107.7* | ?
CC(=O)OCC1CC(COC(C)=O)C(COC(C)=O)CC1COC(C)=O (stereo unspecified) | · | 38.6% | · | · | -27.3 | ·
CCc1c(C)nc(SCC(=O)N2C(C)CCCC2C)[nH]c1=O (stereo unspecified) | 14.0% | 0.3% | -12.9% | -0.8% | 38.3 | -37.3%[5.75 µM]
O=C(CCN1CCN(c2ccccc2)CC1)Nc1cccc(Br)c1 | ? | -8.2% | 1.3% | -1.3% | -5.5 | ?
CCCC[C@]12Cc3ccccc3[C@H](O1)C1=C(O2)C(=O)c2ccccc2C1=O | 0.849µM* | · | 0.6%[22.9 µM] | 2.3%[6.58 µM] | · | ?
COC1=C(Nc2ccc(C)cc2)C(=O)c2ccccc2C1=O | 1.17µM* | ? | -8.9% | -24.3% | 35.4 | 2.33µM*
CCOC(=O)c1cnc2c(C)cc(C)cc2c1NCCN1CCOCC1 | · | · | -1.0% | · | 1.6 | ·
Cc1ccc(C(=O)C[n+]2cc(-c3ccc(C)cc3)n3c2CCCCC3)cc1 | 0.415µM* | ? | 8.3% | 2.1% | -101.7* | 0.415µM*
COC(=O)c1ccc(N2C(=O)CC(N3CCN(c4ccccc4)CC3)C2=O)cc1 (stereo unspecified) | · | 17.7% | · | · | 26.8 | ·
SMILES | Pf growth 96h | HCV inh | Sm TGR block | SARS PLpro yeast | HCMV inh | Pf growth 48h
Cn1c(=O)c2c(nc(N3CCNCC3)n2Cc2ccccc2Cl)n(C)c1=O | 29.2% | 8.2% | 2.9% | 0.0% | 6.9 | 43.9%
COc1ccc(C(=O)NC(=S)NCCc2ccccc2)cc1 | 21.6% | 9.6% | · | 0.8% | -16.9 | 12.3%
O=[N+]([O-])c1ccc(/C=N/Nc2nc(N3CCCCCC3)nc(N3CCCCCC3)n2)o1 | ? | ? | -32.9% | -47.8% | -11.1 | 5.22µM*
CCCOC(=O)c1ccc(NC(=O)c2ccccc2[N+](=O)[O-])cc1 | ? | ? | -0.2% | -1.4% | -99.7* | 38.9%
COc1ccc(CCNC(=O)c2cc(C)nc3c2c(C)nn3-c2ccccc2)cc1OC | · | · | 2.4% | · | -5.3 | ·
CCOC(=O)N1CCN(C(=O)C2CCN(Cc3cccc(OCc4ccccc4)c3)CC2)CC1 | 4.65µM* | -25.3% | 0.5% | -12.3% | -24.8 | 5.4%
COC(=O)c1ccccc1-c1c2ccc(=N)cc-2oc2cc(N)ccc12 | 0.329µM* | ? | -4.2% | -1.2% | -97.0* | 1.31µM*
CC(C)OC(=O)CN1C(=O)S/C(=C/c2ccc(N3CCCCC3)o2)C1=O | · | ? | 6.31µM* | -27.8% | -30.0 | ?
C/C(=N\Nc1cc(C(F)(F)F)ccc1Cl)c1ccccc1O | -38.6% | ? | 1.6% | 11.5% | -11.7 | ?
CN(CC(=O)Nc1c(Cl)cccc1Cl)C(=O)Cc1ccsc1 | · | 12.9% | · | -18.0% | 0.4 | ·
CCOc1ccccc1N(CC(=O)Nc1cc(OC)ccc1OC)S(C)(=O)=O | · | -2.0% | 4.8% | -1.7% | 41.2 | -6.2%
COc1cc(NC(=O)CN2C(=O)NC(C)(c3ccccc3)C2=O)c(C)cc1[N+](=O)[O-] (stereo unspecified) | 11.7µM* | -13.2% | -10.8% | 29.0% | · | ?
COc1ccc(CCNC(=O)c2nnn(-c3ccccc3OC)c2N)cc1OC | ? | -16.6% | 4.3% | -11.1% | 29.0 | 0.4%
Cc1cc(F)ccc1S(=O)(=O)N1CCCOC1CNC(=O)C(=O)NCc1ccncc1 (stereo unspecified) | ? | 16.5% | -1.1% | 26.4% | 33.5 | 3.6%
CN1C(=O)/C(=C/C=C/c2ccco2)C(=O)NC1=S | 31.7% | 6.5% | ? | 1.3% | 0.0 | 1.1%
COc1ccc(CN2CCN(C(=O)CCC(=O)Nc3nnc(C4CCCCC4)s3)CC2)cc1F | 11.7µM* | ? | -12.1% | -4.8% | -73.0* | -27.4%
